# Screening results as filed in PubChem BioAssay.
# ADAM10 inh – inhibits human ADAM10 | inhibition, % at 7 µM | O14672 | recombinant ADAM10, EDANS/DABCYL FRET peptide cleavage, 3 h | 370,000 compounds, 0.62% hits;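 active means inhibition above a per-campaign cutoff equal to the mean of compounds falling between control-based bounds plus 3 SD, cut at about 20% in these data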
# KLK7 zymogen act – activates the human kallikrein-7 zymogen. P49862. purified proKLK7, EDANS-DABCYL substrate fluorescence; 100% is mature enzyme control, 0% vehicle. activation, % at 7 µM. 370,000 compounds, 0.9% hits. AID 652039;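 active means activation above the mean of all tested compounds plus 3 SD, computed per campaign excluding outliers beyond control limits, cut at about 13% in these data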
# ADAM17 inh – inhibits human ADAM17. 370,000 compounds, 0.83% hits. inhibition, % at 6.95 µM. recombinant ADAM17, EDANS/DABCYL FRET peptide cleavage. P78536;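 active means inhibition above the mean of compounds lying between control limits plus 3 SD, set per campaign, cut at about 8.5% in these data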
# PLC-beta3 inh – blocks human PLC-beta3 enzyme activity; 370,000 compounds, 0.18% hits; Q01970; AID 720704; inhibition, % at 12.2 µM; Purified PLC-beta3, fluorogenic substrate, fluorescence; in the data active means inhibition above about 11%
# PLCg1 inh – inhibitors of human phospholipase C gamma1; 370,000 compounds, 0.84% hits; purified PLC-gamma1, fluorogenic substrate, fluorescence; inhibition, % at 12.2 µM; P19174; in the data active means inhibition above about 9.5%
# ADAM10 ctr – inhibits human ADAM10 in ADAM17 exosite counter-screen | shares compounds with ADAM17 inh | recombinant ADAM10, EDANS/DABCYL FRET peptide cleavage, 3 h | inhibition, % at 6.95 µM | 2,900 compounds, 47% hits | AID 743256;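 active means mean inhibition over the triplicate runs exceeds the activity threshold set in the earlier primary screen, cut at about 20% in these data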
# ADAM17 confirm – confirmation of inhibitors of human ADAM17; shares compounds with ADAM17 inh; recombinant ADAM17, EDANS/DABCYL QFRET peptide cleavage; inhibition, % at 6.95 µM; 2,900 compounds, 65% hits;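 active means mean inhibition across replicates above the hit cutoff set in the primary screen, cut at about 8.5% in these data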
# Numbers stand for hits; 0 = inactive; - = no result given. This is a sample that favours compounds with a hit; in the whole collection about 2.9% have one here.
SMILES,ADAM10 inh,KLK7 zymogen act,ADAM17 inh,PLC-beta3 inh,PLCg1 inh,ADAM10 ctr,ADAM17 confirm
CC/C(C)=N/Nc1nc2c(c(=O)[nH]c(=O)n2C)n1Cc1ccccc1,0,0,9.1,0,0,0,0
O=C(Cc1csc(N2CCOCC2)n1)N/N=C/c1ccc(O)c(O)c1O,0,0,0,0,0,-,-
O=C(Nc1ccc2c(c1)OCCO2)c1cccc(Cl)c1,0,0,0,0,0,-,-
CC1CC(C)CN(S(=O)(=O)c2ccc(NC(=O)CN3C(=O)NC(C)(c4ccccc4)C3=O)cc2)C1 (stereo unspecified),0,0,10.0,0,0,20.9,11.8
COc1ccc(NC(=O)NNC(=O)COc2ccc3ccccc3c2)cc1,0,0,0,0,0,-,-
COC(=O)c1ccc(CN2C(=O)C(C)N(C(=O)c3c(F)cccc3F)c3ccccc32)cc1 (stereo unspecified),0,0,11,0,0,0,15
CCN1CCN(CCCNC(=O)c2cc3c(=O)[nH]c4ccccc4c3s2)CC1,0,0,0,0,0,-,-
O=C(NN=Cc1ccco1)c1cccnc1,0,0,0,0,0,-,-
COc1ccc2oc(=O)c(-c3cn4ccc(C)cc4n3)cc2c1,0,0,0,0,0,-,-
CC(C)C[C@@H](CN1CCC[C@H]1CN1C(=O)C(=O)NC[C@@H]1Cc1ccccc1)N1C[C@H](Cc2ccc(O)cc2)N(CC2CCCCC2)C(=O)C1=O,0,0,10,0,0,20,11
Oc1ccc(C[C@H]2CNC(=S)N2CC2CCCN2C[C@H](Cc2ccc(O)cc2)N2C[C@H](Cc3ccccc3)N(CC3CCCCCC3)C2=S)cc1 (stereo partly specified),0,0,10.0,0,0,43,23
O=C(CNC(=O)c1ccccc1)NCC(=O)OCC(=O)c1ccc(F)cc1,0,0,0,0,0,-,-
CCc1[nH]c(C)c(C(C)=O)c1C,0,0,0,0,0,-,-
O=S(=O)(Nc1ccc(O)c(Sc2nc3ccccc3s2)c1)c1ccc(F)cc1,0,0,10.5,0,0,34.2,23.3
Cc1nc(N)nc(N)c1-c1ccc(Cl)c(Cl)c1,0,0,0,0,0,-,-
CCOC(=O)C1CCN(C(=O)Nc2ccc(OCc3ccccc3)cc2)CC1,0,0,0,0,0,-,-
CCOP(=O)(OCC)C(NC(=O)Nc1ccc(C)c(Cl)c1)c1ccccc1 (stereo unspecified),0,0,0,0,0,-,-
CCN(CC)S(=O)(=O)c1cc(NC(=O)Cc2ccc(S(=O)(=O)N3CCOCC3)s2)ccc1Cl,0,0,9.9,0,0,0,12
C=C(C)COc1ccc(-c2[nH]ncc2Oc2ccccc2OCC)c(O)c1,0,0,0,0,0,-,-
O=S(=O)(Nc1ccc(O)c(Sc2nc3ccccc3s2)c1)c1cccc2ccccc12,0,0,9.0,0,0,42.0,22.3
OC(c1ccccc1)(c1ccccc1)C1CCN(CCCOc2cccc(C(F)(F)F)c2)CC1,0,0,9.9,0,0,26.6,19.1
COc1cccc(CN(C)C(=O)c2ccc(OCC(=O)Nc3cccc(C(F)(F)F)c3)c(OC)c2)c1,0,0,8.8,0,0,26,15
CCCCCCn1c(CN2CCCCC2C)nc2c1c(=O)n(C)c(=O)n2C (stereo unspecified),0,0,0,0,0,-,-
CCN(CC)c1ccc(NS(=O)(=O)c2ccc3c(c2)oc(=O)n3C)c(C)c1,0,0,0,0,0,-,-
CCOc1ccccc1NS(=O)(=O)c1ccc2[nH]c(=O)[nH]c2c1,0,0,0,0,0,-,-
SMILES,ADAM10 inh,KLK7 zymogen act,ADAM17 inh,PLC-beta3 inh,PLCg1 inh,ADAM10 ctr,ADAM17 confirm
COc1ccc(C(CCc2cc(OC)c(OC)c(OC)c2)NC(C)=O)cc1 (stereo unspecified),0,0,0,0,0,-,-
Cc1ccccc1NC(=O)NC1(C(=O)NCc2ccco2)CCCCC1,0,0,0,0,0,-,-
Oc1ccc(C[C@H]2CNC(=S)N2CC2CCCN2C[C@H](Cc2ccc(O)cc2)N2C[C@H](Cc3ccc(O)cc3)N(CC3CCCCCC3)C2=S)cc1 (stereo partly specified),23,0,9.2,0,0,31,18
CCOCCOC(=O)c1[nH]c2c(c1C)C(=O)CC(c1ccc(N(C)C)cc1)C2 (stereo unspecified),0,0,0,0,0,-,-
COc1cc2c(c(O)c1OC)-c1c(cc(OC)c(OC)c1OC)C[C@@H](C)[C@@H](C)C2,0,0,8.8,0,0,0,0
COc1ccc(CC(=O)NNC(=S)Nc2ccccc2)cc1Br,0,0,0,0,0,-,-
CN(C)c1ccc(NC(=O)c2ccc(COc3cccc(Cl)c3)o2)cc1,0,0,10,0,0,0,12
